Source: PubChem BioAssay (NCI)
The panel holds about 83,000 compounds, 20% with a hit somewhere; the sample as a whole holds those more often.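 Single-dose data. Exposure time 48 hours. Values below 10 considered active.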 The source made the active and inactive calls.

Experiments:
Test in all cases: NCI-60 one-dose screen, 48 h (100 = growth as untreated, 0 = no growth, -100 = all killed)
Settings in all cases: 10 µM unless noted
NCI-H23 lung = tested on: NCI-H23 lung
NCI-H226 lung = tested on: NCI-H226 lung
NCI-H322M lung = tested on: NCI-H322M lung
HOP-62 NSCLC = tested on: HOP-62 NSCLC
NCI-H460 lung = tested on: NCI-H460 lung
HOP-92 NSCLC = tested on: HOP-92 NSCLC
NCI-H522 lung = tested on: NCI-H522 lung
A549/ATCC NSCLC = tested on: A549/ATCC NSCLC
786-0 renal = tested on: 786-0 renal
COLO 205 colon = tested on: COLO 205 colon
DU-145 prostate = tested on: DU-145 prostate
K-562 leukemia = tested on: K-562 leukemia
MALME-3M melanoma = tested on: MALME-3M melanoma
MDA-MB-231 breast = tested on: MDA-MB-231 breast
RXF 393 renal = tested on: RXF 393 renal
SF-268 CNS = tested on: SF-268 CNS
SF-295 CNS = tested on: SF-295 CNS
UACC-257 melanoma = tested on: UACC-257 melanoma
M14 melanoma = tested on: M14 melanoma
SF-539 CNS = tested on: SF-539 CNS

Measured: growth

COc1ccc(N(Cc2cc(OC)c(OC)c(OC)c2)C2OC(=O)c3ccccc32)cc1 (configuration not stated)
inactive: NCI-H23 lung 36.7% | NCI-H226 lung 67.2% | NCI-H322M lung 52.4% | HOP-62 NSCLC 28.1% | NCI-H460 lung 10.4% | HOP-92 NSCLC 51.3% | A549/ATCC NSCLC 23.7% | 786-0 renal 61.8% | DU-145 prostate 25.5% | K-562 leukemia 17.7% | MALME-3M melanoma 31.3% | MDA-MB-231 breast 41.1% | SF-268 CNS 44% | SF-295 CNS 16.3% | UACC-257 melanoma 70.8% | M14 melanoma 25.7%
active: NCI-H522 lung -17.2% | COLO 205 colon -3.48% | RXF 393 renal -31.7%

CCCCCCCCCCCCCC(=O)C(C)N (configuration not stated)
inactive: NCI-H23 lung 51.6% | NCI-H226 lung 87.9% | NCI-H322M lung 53.5% | HOP-62 NSCLC 22.3% | A549/ATCC NSCLC 51.6% | 786-0 renal 71.3% | COLO 205 colon 15.9% | MALME-3M melanoma 77.8% | RXF 393 renal 28% | SF-268 CNS 37.7% | SF-295 CNS 56.3% | UACC-257 melanoma 91.6% | M14 melanoma 63.7%
active: NCI-H460 lung 4.75% | HOP-92 NSCLC 8.22% | NCI-H522 lung 0.193% | DU-145 prostate 7.93% | K-562 leukemia -44.3% | MDA-MB-231 breast -54.1%

O=C1c2ccccc2-c2nccc3cc(Cl)nc1c23
inactive: NCI-H226 lung 48.2% | NCI-H322M lung 95.7% | HOP-62 NSCLC 47.6% | NCI-H460 lung 40.2% | HOP-92 NSCLC 21.2% | A549/ATCC NSCLC 73% | 786-0 renal 71.1% | COLO 205 colon 54.7% | DU-145 prostate 37.3% | MDA-MB-231 breast 78.7% | SF-268 CNS 24.6% | SF-295 CNS 53.2% | UACC-257 melanoma 58.6%
active: NCI-H23 lung -62.3% | NCI-H522 lung -75.9% | K-562 leukemia -6.02% | MALME-3M melanoma -65.6% | RXF 393 renal -43.1% | M14 melanoma -63.4%

COc1ccccc1N1CCN(CCn2c(=O)c3c(c4ccccc4n3C)n(C)c2=O)CC1
inactive: NCI-H23 lung 103% | NCI-H226 lung 82.9% | NCI-H322M lung 101% | HOP-62 NSCLC 107% | NCI-H460 lung 96.7% | HOP-92 NSCLC 92.1% | NCI-H522 lung 45.2% | A549/ATCC NSCLC 71.5% | 786-0 renal 111% | COLO 205 colon 100% | DU-145 prostate 107% | K-562 leukemia 100% | MALME-3M melanoma 110% | MDA-MB-231 breast 90.4% | RXF 393 renal 101% | SF-268 CNS 96.2% | SF-295 CNS 97.8% | UACC-257 melanoma 90.6% | M14 melanoma 98.8%

C=C1CCC2C3(C)COC(C)(C)OC3CCC2(C)C1C/C=C1/C(=O)OCC1OC(C)=O (configuration not stated)
inactive: NCI-H23 lung 50.4% | NCI-H226 lung 50.3% | NCI-H322M lung 100% | HOP-62 NSCLC 112% | NCI-H460 lung 95.4% | HOP-92 NSCLC 123% | A549/ATCC NSCLC 61.7% | 786-0 renal 48.5% | DU-145 prostate 42.4% | MALME-3M melanoma 71.9% | MDA-MB-231 breast 86.2% | SF-268 CNS 63.4% | SF-295 CNS 116% | UACC-257 melanoma 20.2% | M14 melanoma 19.3%
active: NCI-H522 lung -88.7% | COLO 205 colon -0.595% | K-562 leukemia 9.82% | RXF 393 renal -53.8%

CCN(C(=O)CN1CCN(c2cc3c(cc2F)c(=O)c(C(=O)O)cn3C2CC2)CC1)c1nc(-c2ccc(OC)cc2)cs1
active: NCI-H460 lung -2.51%
inactive: NCI-H23 lung 66% | NCI-H226 lung 85.8% | NCI-H322M lung 38.8% | HOP-62 NSCLC 80.9% | HOP-92 NSCLC 40% | NCI-H522 lung 49% | A549/ATCC NSCLC 11.4% | 786-0 renal 102% | COLO 205 colon 63.7% | DU-145 prostate 35.7% | K-562 leukemia 32.5% | MALME-3M melanoma 66.1% | MDA-MB-231 breast 68.5% | RXF 393 renal 74.9% | SF-268 CNS 59.8% | SF-295 CNS 94.6% | UACC-257 melanoma 43.1% | M14 melanoma 48.7%

COc1cc(-c2cnc3nonc3n2)c(OC)c2c1OCO2
inactive: NCI-H23 lung 95.4% | NCI-H226 lung 95.6% | NCI-H322M lung 90.9% | HOP-62 NSCLC 101% | NCI-H460 lung 102% | HOP-92 NSCLC 97.9% | NCI-H522 lung 78.7% | A549/ATCC NSCLC 94.1% | 786-0 renal 104% | COLO 205 colon 113% | DU-145 prostate 113% | K-562 leukemia 49.2% | MALME-3M melanoma 91.5% | MDA-MB-231 breast 89.4% | RXF 393 renal 90.9% | SF-268 CNS 99% | SF-295 CNS 104% | UACC-257 melanoma 93.6% | M14 melanoma 107%

CCN(C(=O)CN1CCN(c2cc3c(cc2F)c(=O)c(C(=O)O)cn3CC)CC1)c1nc(-c2ccccc2)cs1
inactive: NCI-H226 lung 18.2% | NCI-H322M lung 17.7% | HOP-62 NSCLC 15.5% | 786-0 renal 14.3% | DU-145 prostate 23.3% | K-562 leukemia 12.3% | SF-268 CNS 22.7% | M14 melanoma 18.3%
active: NCI-H23 lung 9.94% | NCI-H460 lung 5.71% | HOP-92 NSCLC -31.8% | NCI-H522 lung -15.4% | A549/ATCC NSCLC 4.66% | COLO 205 colon -51.9% | MALME-3M melanoma -5.46% | MDA-MB-231 breast 6.19% | RXF 393 renal 4.13% | SF-295 CNS -17.5% | UACC-257 melanoma -9.83%

CC(=O)C1=C(O)C=C2Oc3c(C(=O)/C=C/c4c(Cl)cccc4Cl)c(O)c(C)c(O)c3[C@]2(C)C1=O
active: NCI-H23 lung -37.9% | NCI-H226 lung -41.2% | NCI-H322M lung -25.9% | HOP-62 NSCLC -48.6% | NCI-H460 lung 0.581% | HOP-92 NSCLC -24.9% | NCI-H522 lung -30.4% | A549/ATCC NSCLC -46.1% | 786-0 renal -39.3% | COLO 205 colon -59.1% | DU-145 prostate 6.3% | K-562 leukemia -26.7% | MALME-3M melanoma -67.7% | MDA-MB-231 breast -63.4% | RXF 393 renal -48.9% | SF-268 CNS -20.4% | SF-295 CNS -37% | UACC-257 melanoma -37% | M14 melanoma -10.9%

COc1ccc(CN(c2ccc(C)cc2)C2OC(=O)c3ccccc32)cc1OC (configuration not stated)
inactive: NCI-H23 lung 106% | NCI-H226 lung 91.1% | NCI-H322M lung 99.6% | HOP-62 NSCLC 106% | NCI-H460 lung 101% | HOP-92 NSCLC 91.3% | NCI-H522 lung 97.2% | A549/ATCC NSCLC 88.3% | 786-0 renal 98.5% | COLO 205 colon 138% | DU-145 prostate 115% | K-562 leukemia 99.6% | MALME-3M melanoma 104% | MDA-MB-231 breast 117% | RXF 393 renal 104% | SF-268 CNS 113% | SF-295 CNS 100% | UACC-257 melanoma 95% | M14 melanoma 110%

Cc1nn(-c2nc3ccccc3[nH]2)c2c1C(c1ccc3c(c1)OCO3)CC(=O)N2 (configuration not stated)
active: NCI-H23 lung 4.34% | NCI-H460 lung -8.19% | K-562 leukemia -14.8% | RXF 393 renal 8.03% | SF-295 CNS -36.3%
inactive: NCI-H226 lung 32% | NCI-H322M lung 65% | HOP-62 NSCLC 22.1% | HOP-92 NSCLC 12.6% | NCI-H522 lung 26.7% | A549/ATCC NSCLC 22.8% | 786-0 renal 32.8% | COLO 205 colon 83.1% | DU-145 prostate 30.7% | MALME-3M melanoma 27.7% | MDA-MB-231 breast 40.8% | SF-268 CNS 19.3% | UACC-257 melanoma 69.1% | M14 melanoma 42.5%

O=C1Nc2ccccc2C12CC(c1ccc(Cl)cc1)=NN2 (configuration not stated)
inactive: NCI-H23 lung 101% | NCI-H226 lung 86.6% | NCI-H322M lung 110% | HOP-62 NSCLC 104% | NCI-H460 lung 97.9% | HOP-92 NSCLC 74.3% | NCI-H522 lung 90.1% | A549/ATCC NSCLC 82.2% | 786-0 renal 100% | COLO 205 colon 108% | DU-145 prostate 115% | K-562 leukemia 94.5% | MALME-3M melanoma 105% | MDA-MB-231 breast 89.8% | RXF 393 renal 99.4% | SF-268 CNS 106% | SF-539 CNS 99.2% | M14 melanoma 98.7%
